# PubChem BioAssay AID492993 (Johns Hopkins Ion Channel Center, 2010)
# The whole screen tested about 4,900 compounds, of which about 200 (4.1%) were called active.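 Rule for the calls: active = thallium signal drop more than 5 SD beyond the mean of the no-compound control wells, seen in both duplicate plates; inactive = the rest.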 The list is a sample of the results.
# Molecular target: Inward rectifier potassium channel 2 (Mus musculus) (UniProt P35561)
# Assay: off-target Kir2.1 potassium flux block – cell-based, HEK293, thallium flux, selectivity assay for KCNK9 modulator project, confirmation (AID 492993);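 for inhibition: signal is fluorescence rise after thallium addition divided by baseline fluorescence; plate controls were assay buffer only for no effect and full block by chlorpromazine control for full effect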
# Conditions: Kir2.1 cells, FluxOR thallium flux fluorescence, at 10 µM; stronger effect = higher value
# Chain of Inward rectifier potassium channel 2 (Mus musculus) (P35561 whole entry, looked up): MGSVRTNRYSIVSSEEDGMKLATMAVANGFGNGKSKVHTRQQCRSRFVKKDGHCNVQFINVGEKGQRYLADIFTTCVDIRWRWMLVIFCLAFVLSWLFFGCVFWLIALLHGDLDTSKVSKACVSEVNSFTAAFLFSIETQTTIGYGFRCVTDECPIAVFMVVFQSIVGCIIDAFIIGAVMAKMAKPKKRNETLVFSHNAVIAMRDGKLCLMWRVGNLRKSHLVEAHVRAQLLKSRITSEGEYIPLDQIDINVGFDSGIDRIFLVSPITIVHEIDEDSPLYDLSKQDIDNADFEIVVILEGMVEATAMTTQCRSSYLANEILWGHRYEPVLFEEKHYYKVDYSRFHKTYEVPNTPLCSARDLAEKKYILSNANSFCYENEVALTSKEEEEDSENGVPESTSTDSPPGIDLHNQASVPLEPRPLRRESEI
row,SMILES,inhibition
1,O=C(Cn1cc(C(=O)c2cccs2)c2ccccc21)NCc1cccs1,inactive
2,CCOc1ccc(OCc2ccc(C(=O)Nc3cccc(C)n3)o2)cc1,inactive
3,Cc1ccccc1CSCCNC(=O)c1ccc(N(C)S(=O)(=O)c2ccccc2)cc1,inactive
4,O=C(CC(NC(=O)c1ccccc1)c1ccccc1)Nc1ccc(F)c(F)c1 (stereo unspecified),inactive
5,O=[N+]([O-])c1ccc(N2CCN(CC(O)COc3ccccc3)CC2)cc1 (stereo unspecified),inactive
6,Cc1ccc(-c2csc(NCCc3nc4cc(Cl)c(Cl)cc4n3CCOCCO)n2)cc1,inactive
7,Cc1ccc(NC(=O)c2cc([N+](=O)[O-])ccc2Cl)c(O)c1,inactive
8,COc1cccc(-c2cnc(OC(C)(C)C)nc2OC(C)(C)C)c1,inactive
9,O=C(Nn1c(SCc2ccc([N+](=O)[O-])cc2)nc2ccccc2c1=O)c1ccc(F)cc1,inactive
10,Clc1ccc(CSc2nnc(/C=C/c3ccccc3)o2)c(Cl)c1,inactive
11,CCC(C)(C)n1nnnc1C(c1cccs1)N1CCN(c2nc3ccccc3s2)CC1 (stereo unspecified),inactive
12,Cc1c(C(=O)Nc2ccccn2)oc2ccc(Br)cc12,inactive
13,COc1cc(NC(=S)NCCSc2ccc(C)cc2)cc(OC)c1,inactive
14,FC(F)(F)c1cc(-c2ccco2)nc(NCc2ccc(Cl)cc2)n1,inactive
15,COc1cccc(NC(=S)N(CCc2c(C)[nH]c3ccccc23)Cc2ccco2)c1,inactive
16,CCOC(=O)C1=C(C)Nc2sc(C(=O)c3ccc(Br)cc3)c(N)c2C1c1ccc(C(=O)OC)cc1 (stereo unspecified),inactive
17,CCCCn1ccnc1C(=O)c1cccc(S(=O)(=O)N2c3ccccc3CC2C)c1 (stereo unspecified),inactive
18,CCCCCCCCCCOC(=O)Cn1c(COc2cccc(OC)c2)[n+](C)c2ccccc21,70% (active)
19,CCOC(=O)c1c(NC(=O)CCCN2CCOCC2)sc2c1CC(C)(C)OC2,inactive
20,CCOc1ccc(C2c3[nH]c4ccccc4c3CCN2Cc2cccn2-c2ncccn2)cc1 (stereo unspecified),inactive
21,Cc1cc2ccccn2c1C(=O)c1cccc(S(=O)(=O)N2CCOCC2)c1,inactive
22,O=C(Nc1ccccc1[N+](=O)[O-])C1C(c2ccccc2)=C1c1ccccc1,inactive

row,SMILES,inhibition
1,Cc1ccc(C)c(NC(=S)NNC(=S)Nc2ccc(C(C)C)cc2)c1,inactive
2,CC1CCN(C(=S)c2ccc(-c3ccc(Cl)cc3Cl)o2)CC1,inactive
3,COc1cccc(-c2cc3nc4c(c(N5CCC6(CC5)OCCO6)n3n2)CCCC4)c1,inactive
4,CC(C)(C)C1CCC(C(=O)NCC(c2cccs2)N2CCOCC2)CC1 (stereo unspecified),inactive
5,CCOC(=O)C1(CCOc2ccccc2)CCN(Cc2cc(OC)c(O)cc2Cl)CC1,inactive
6,Cc1ccc(CN2CCN(/N=C/c3ccco3)CC2)c(C)c1,inactive
7,COc1cccc(COc2ccc(N(C)S(=O)(=O)c3ccccc3)cc2)c1,inactive
8,COc1ccc(OC)c(C(=O)c2coc3ccc(OC)cc23)c1,inactive
9,O=C(/C=C/NNC(=O)c1cccc(Br)c1)c1ccccc1,inactive
10,CCn1cnc2scc(-c3ccc(C)c(C)c3)c2c1=O,inactive
11,O=C(CSCc1ccc(Cl)cc1)N1CCN(Cc2ccc3c(c2)OCO3)CC1,inactive
12,Cc1ccccc1N1CCN(Cc2nc(Cc3ccccc3F)no2)CC1,inactive
13,CC1(C)CC(N2CCN(C(c3ccccc3)c3ccccc3)CC2)=CC(=[N+]2CCCCC2)C1,65% (active)
14,COC(=O)C1=C(Nc2ccc(C)cc2)C=C(C)C(C(=O)OC)C1c1ccc(F)cc1 (stereo unspecified),inactive
15,Cc1ccc(Cn2ccc(NC(=O)c3cc(C(C)C)on3)n2)cc1,inactive
16,Cc1cc(C)cc(OCC(=O)Nc2cc(NC(=O)COc3cc(C)cc(C)c3)cc(C(=O)O)c2)c1,inactive
17,O=C(COC(=O)c1c2c(nc3ccccc13)CCCC2)c1ccc(Br)s1,inactive
18,COc1ccc(CCNc2ncnc3c2nnn3Cc2ccccc2)cc1,inactive
19,Clc1cccc(-c2nc3nc4ccccc4nc3n2Cc2ccco2)c1,inactive
20,COc1ccc(Nc2ncnc3sc(-c4ccccc4)cc23)c(OC)c1,inactive
21,O=C(NCc1ccco1)c1ccc(NS(=O)(=O)c2cccc([N+](=O)[O-])c2)cc1,inactive
22,Cc1cc(OC(C)C(=O)Nc2ccc(S(=O)(=O)Nc3onc(C)c3C)cc2)cc(C)c1Cl (stereo unspecified),inactive

row,SMILES,inhibition
1,CCOC(=O)N1CCN(C(=O)COc2ccc3oc4c(c3c2)CCCC4)CC1,inactive
2,Cc1ccc(NC2CCCN(C(=O)CCC3(C)CC3)C2)cc1C (stereo unspecified),inactive
3,CCC(c1nnnn1Cc1ccco1)N(CCc1ccccc1)Cc1cc2cccc(C)c2[nH]c1=O (stereo unspecified),inactive
4,O=C(CNCCC1=CCCCC1)Nc1ccccc1N1CCCCCC1,34.5% (active)
5,O=C(COC(=O)c1ccccc1)Nc1ccccc1Sc1ccccc1,inactive
6,O=[N+]([O-])/C=C/c1ccc2c(ccn2Cc2ccccc2)c1,41.5% (active)
7,CC1=NN(c2cccc(Cl)c2)C(=O)C12CC(C)=C(C)CS2 (stereo unspecified),inactive
8,Brc1ccc(C2CC(c3ccccc3)=Nc3ccccc3N2)cc1 (stereo unspecified),inactive
9,O=C(Nc1cc(Cl)cc(Cl)c1)C(NCCCO)c1ccccc1 (stereo unspecified),inactive
10,CCCCC(=O)Nc1ccccc1N1CCN(c2ccc(F)cc2)CC1,inactive
11,CCOc1cccc(OCCCOc2cccc3cccnc23)c1,inactive
12,O=c1cc(CN2CCN(c3cccc(Cl)c3)CC2)c2cc3c(cc2o1)CCCC3,inactive
13,CC1=C/C(=N\OS(=O)(=O)c2ccccc2)C=CC1=O,inactive
14,O=C(CSCc1ccc(Br)cc1)Nc1ccc(S(=O)(=O)N2CCCCCC2)cc1,inactive
15,COc1cccc2sc(NNC(=O)c3nc4ccccc4s3)nc12,inactive
16,COc1ccc(C(=O)NN2C(=O)C3C(c4ccccc4)C=CC(c4ccccc4)C3C2=O)cc1 (stereo unspecified),inactive
17,O=C1CC(NNc2ccccc2)C(=O)N1c1cccc(Cl)c1 (stereo unspecified),inactive
18,Cc1ccc(S(=O)(=O)N2CCN(C(=O)COC(=O)c3c(C)cc(C)cc3C)CC2)c(C)c1,inactive
19,CCCC1=Nc2cc(C(=O)NCc3ccco3)ccc2Sc2ccccc21,inactive
20,CC1(C)CC(=O)CC2(C1)NCC(c1ccccc1Cl)c1c2[nH]c2ccccc12 (stereo unspecified),inactive
21,COc1cc(Cl)c(S(=O)(=O)N2CCN(Cc3ccc4c(c3)OCO4)CC2)cc1Cl,inactive
22,CC(C)(C)SCCSC1=CC(=O)CC(c2ccccc2)C1 (stereo unspecified),inactive
